Screening results (PubChem BioAssay)
DT40 TDP1 no CPT: qHTS for Inhibitors of human tyrosyl-DNA phosphodiesterase 1 (TDP1): qHTS in cells in absence of CPT. Potency, µM (titrated, usually from 46.2 µM), most hits filed as inhibitors. DT40 Tdp1-/- hTDP1 cells, no CPT, ATP luminescence, 48 h. 420,000 compounds, 15% hits. AID 686978, 2013; further: nearly all actives have a fitted effect of over 55% in size
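Chicken DT40 Tdp1-/- cells stably complemented with human TDP1 were seeded at 400 cells/well with DMSO in place of 20 nM camptothecin. After compound pinning, cells grew at least 48 hr at 37 °C; viability read by CellTiter-Glo luminescence.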
TGFb inhibitor: inhibitors of TGF-b signaling | HepG2 CAGA-GFP TGF-b/SMAD3 reporter, GFP fluorescence, 18 h; TGF-beta stimulated, 500 pg/mL final | Potency, µM (top dose mostly 46.1 µM), hits mostly inhibitors | 410,000 compounds, 1.2% hits | AID 588855; further: nearly all actives have a fitted effect of over 65% in size
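Read-out: total well GFP (ex488/em500-530) summed from mean per-cell fluorescence. Cells: HEPG2 CAGA-GFP, 1% FBS DMEM, 18 h at 37 degrees C with 500 pg/mL final TGF-beta. Unstimulated wells served as the full-inhibition control; stimulated DMSO wells = 0%.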
HepG2 tox: counter-screen for TGF-b inhibitors: cytotoxicity in HepG2 cells; HepG2 CAGA-GFP viability, ATP luminescence, 18 h; Potency, µM (top dose mostly 46.1 µM), hits mostly cytotoxic; 410,000 compounds, 0.76% hits
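CellTiter-Glo luminescence gave cytotoxicity after 18 hours at 37 degrees C. The cells were HepG2 CAGA-GFP in 1% FBS DMEM, stimulated with 500 pg/mL TGF-beta after compound addition. %Activity was normalised to no-cell wells (complete cell-killing) and DMSO (no toxicity), and curves were fitted and classified.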
S-ASM inh: inhibitors of human secretory acid sphingomyelinase. Potency, µM (top dose mostly 57.5 µM), hits mostly inhibitors. 340,000 compounds, 0.006% hits. placental ASM, HMU-PC fluorogenic substrate, 60 min
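Human placenta-derived ASM preincubated with compound 10 min at room temperature, then reacted with 9 uM (final) fluorogenic HMU-PC substrate for 60 min at 37 C. Stop solution raises pH to 10; fluorescence read at Ex 386/Em 447 nm.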
TDP1 cell CPT: DT40-hTDP1 cell growth loss with CPT. chicken DT40 Tdp1-/-;hTDP1 cells + 20 nM CPT, ATP luminescence, 48 h. Potency, µM (highest dose often 46.2 µM), actives largely listed as inhibitors. 420,000 compounds, 12% hits. AID 686979; further: nearly all actives have a fitted effect of over 55% in size
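Cell growth measured by CellTiter-Glo luminescence after a minimum 48 h, 37 C compound exposure with 20 nM CPT in Tdp1-knockout DT40 cells stably expressing hTDP1, seeded 400/well; qHTS titration format.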
IL-1B inflam inh: inhibitors of inflammasome signaling (IL-1 beta secretion); 360,000 compounds, 4.7% hits; activity change, % at 57.5 µM; THP-1 LPS/ATP IL-1B secretion, AlphaLISA, 16 h; stronger effect = lower value; in the data active means activity change below about -50%; inconclusive means mostly about -30% to -49%
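THP-1 cells pretreated 1 hr with compounds (up to 57.5 uM final), then stimulated with LPS (250 ng/mL final) plus ATP (1.25 mM final); secreted IL-1B measured by AlphaLISA after 16 hr, decreased signal indicating inhibition.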
Numbers stand for hits; - = inactive; ? = inconclusive; . = not tested or not shown; ! = a repeat was not active. Hits are enriched below; roughly 19% of the tested compounds scored in any of these assays. Unless noted, the call rests on the fitted dose curve; in most records, active means well fitted curve in the direction sought with a large enough effect; inconclusive means small, poorly fitted or top-dose-only effect, or another doubt; inactive means no such curve, though single readings can be large; an effect the other way counts as inactive or inconclusive.

SMILES	DT40 TDP1 no CPT	TGFb inhibitor	HepG2 tox	S-ASM inh	TDP1 cell CPT	IL-1B inflam inh
CCc1ccc2c(c1)Sc1ccccc1CC2N1CCN(C)CC1 (stereo unspecified)	18µM	?	-	-	?	-65
COc1ccc(CNCCc2c[nH]c3ccccc23)c(OC)c1C	7.31µM	-	-	-	5.8µM	.
CCC1(C)CC(C(N)=S)CCO1 (stereo unspecified)	20.6µM	-	-	-	18.4µM	-
CC(C)CN1CC2(CCN(C(=O)Oc3ccccc3)CC2)C1	-	.	.	.	-	.
COc1cc2c(c(OC)c1OC)-c1ccc(OC)c(=O)cc1[C@H](NC(C)=O)CC2	0.06µM	.	.	.	0.094µM	.
CN1CC=C(c2c[nH]c3ccccc23)CC1	-	?	-	-	-	-
COc1ccc(Cn2c(O)c(/C=N/NC(=O)c3ccccc3)c(=O)[nH]c2=O)cc1	?	-	-	-	-	-
COc1ccc(/C=C2/C(=O)N(Cc3ccco3)C(=O)N(C(C)C)C2=O)cc1	-	-	-	-	-	-
Clc1cccc(CNCCc2ccc3c(c2)OCO3)c1	?	-	-	-	?	-81
O=c1c2ccccc2nc(CSc2ncnc3nc[nH]c23)n1-c1ccc(Cl)c(Cl)c1	10µM	-	-	-	7.1µM	-
CNC(=O)OCCc1n(C)cc[n+]1C	-	-	-	-	-	-
O=C(c1ccccc1F)c1cn(Cc2ccccc2)c2ccccc12	?	-	-	-	?	-
CCSc1cc(C2C(C#N)=C(N)Oc3n[nH]c(C)c32)c(C)o1 (stereo unspecified)	16µM	?	-	-	?	-97
O=c1oc2ccccc2c(O)c1Cc1c(O)c2ccccc2oc1=O	-	.	.	.	-	.
CCC(=O)OC1CCC2C3CCc4cc(O)ccc4C3CC[C@]12C (stereo partly specified)	21µM	.	.	.	21µM	.
COc1ccc(NC(=O)CCc2nc(C3=CCN(Cc4cccc(Cl)c4)CC3)no2)c(OC)c1	18.4µM	?	-	.	5.8µM	.
O=C(CC1CCCCC1)N1CCC(c2nc(-c3ccc(S(=O)(=O)N4CCCC4)cc3)no2)CC1	8.2µM	-	-	-	20.6µM	-
COc1ccccc1C(=O)Nc1ccc2nc(SCC(=O)N3CCCc4ccccc43)sc2c1	2.9µM	-	-	.	5.2µM	.
Cc1ccc(S(=O)(=O)N(c2cc(Cl)c(O)c(Cl)c2)P(=O)(OC(C)C)OC(C)C)cc1	-	-	-	-	-	-
NS(=O)(=O)c1cc(C2(O)NC(=O)c3ccccc32)ccc1Cl (stereo unspecified)	-	-	-	-	-	-
COc1ccc(-n2c(/C=C/c3ccc(O)cc3)nc3ccccc3c2=O)cc1	21µM	?	-	-	23µM	-54
CCCCC12CNCC(C)(CNC1)C2=O	-	-	-	-	-	-
CC1CCN(C(=O)Cn2c3ccccc3c3nc4n(c(=O)c32)CCCS4)CC1	?	-	-	-	23.1µM	-
O=C(CN1CC=C(c2ccccc2)CC1)Nc1cc(Cl)ccc1Cl	16µM	13µM	-	-	?	-
O=[N+]([O-])c1nccn1CO[C@@H](CO)[C@H](O)CO	-	.	.	.	?	.
Cc1[nH]nc2c1C1(CCC(c3ccccc3)CC1)C(C#N)=C(N)O2 (stereo unspecified)	-	-	-	-	?	-
Cc1ccc(O)c([C@H](CCN(C(C)C)C(C)C)c2ccccc2)c1	?	-	-	-	20.6µM!	-
